For part of these data: Results with a measured potency or affinity are listed apart.
Key:
Staphylococcus aureus = assay: Antibacterial activity against Staphylococcus aureus MRSA ATCC 43300 (CO-ADD:GP_020); MIC in CAMBH media using NBS plates, by Resazurin F(560/590); assay type: functional; conditions: Concentration 20 uM, ASSAY_TEST Inhibition of Bacterial Growth, detection method Resazurin, Fluorescence (ex560/em590), MEDIA CAMHB, plate type 384well, CORNING #3640, time 18 hr
Acinetobacter baumannii = assay: Antibacterial activity against Acinetobacter baumannii ATCC 19606 (CO-ADD:GN_034); MIC in CAMBH media using NBS plates, by Resazurin F(560/590); assay type: functional; conditions: Concentration 20 uM, ASSAY_TEST Inhibition of Bacterial Growth, detection method Resazurin, Fluorescence (ex560/em590), MEDIA CAMHB, plate type 384well, CORNING #3640, time 18 hr
Escherichia coli = assay: Antibacterial activity against Escherichia coli ATCC 25922 (CO-ADD:GN_001); MIC in CAMBH media using NBS plates, by Resazurin F(560/590); assay type: functional; conditions: Concentration 20 uM, ASSAY_TEST Inhibition of Bacterial Growth, detection method Resazurin, Fluorescence (ex560/em590), MEDIA CAMHB, plate type 384well, CORNING #3640, time 18 hr
Klebsiella pneumoniae = conditions: Concentration 20 uM; ASSAY_TEST Inhibition of Bacterial Growth; detection method Absorption (OD600); MEDIA CAMHB; plate type 384well; NBS; CORNING #3640; time 18 hr
Candida albicans = conditions: 20 µM
Cryptococcus neoformans = conditions: Concentration 20 uM; ASSAY_TEST Inhibition of Fungal Growth; detection method Resazurin; Absorption (OD600-OD570); plate type 384well; NBS; CORNING #3640

| SMILES | Inhibition (Staphylococcus aureus) [%] | Inhibition (Acinetobacter baumannii) [%] | Inhibition (Escherichia coli) [%] | Inhibition (Klebsiella pneumoniae) [%] | Inhibition (Candida albicans) [%] | Inhibition (Cryptococcus neoformans) [%] |
| --- | --- | --- | --- | --- | --- | --- |
| Cc1cc2cc3n(c2nn1)N=C(Cl)CC3 | 10.12 | 6.88 | -0.69 | 18.79 | 2.37 | -3.5 |
| CSc1cccc(NC(=O)OC2CCCCCCCCCCC2)c1 | 23.58 | 6.29 | 14.03 | 20.05 | 2.81 | -2.07 |
| OCC1CCCC(n2cnc3c(S)ncnc32)O1 (stereo not given) | 9.66 | 5.96 | 6.02 | 14.91 | 14 | -13.51 |
| N#C/N=C/N1CC=C(c2ccc(Cl)cc2)CC1 | 11.33 | 10.12 | 1.23 | 20.23 | 8.73 | -3.92 |
| Nn1c(Cc2ccccc2)nnc1Cc1ccccc1 | 7.31 | 16.12 | -0.96 | 11.84 | 2.51 | -5.12 |
| CSc1ccc(NC(=O)Nc2ccccc2C(N)=O)cc1 | 16.3 | 11.66 | 11.12 | 15.39 | 4.24 | 3.99 |
| COc1ccc(NC(=O)c2cc3ccc4c5ccccc5[nH]c4c3cc2O)cc1 | 16.09 | 5.56 | 1.69 | 7.19 | -5.12 | 1.29 |
| Cc1nc(C(N)=O)nc2ccccc12 | 17.26 | -10.29 | 6.82 | 15.63 | 0.61 | 1.62 |
| COc1ccc2c(c1)C(=O)C1NC(=O)NC(=O)C1(Br)N2 (stereo not given) | 19.24 | -10.78 | 15.57 | 4.36 | -1.05 | -13.08 |
| CCOC(=O)Cc1cnc(S)nc1O | 9.6 | -11.54 | 7.99 | 8.74 | 1.43 | -1.74 |
| Cc1cc(=O)[nH]/c(=N/N=C2/CCCCC2C)[nH]1 (stereo not given) | 22.54 | -10.76 | 10 | 5.45 | -3.38 | -9.25 |
| Sc1nccn1-c1c(Cl)cccc1Cl | 10.46 | 12.03 | 0.7 | 7.58 | 4.08 | -8.98 |
| CCOC(=O)c1cc2c(OC)c(OC)ccc2c2ncc(C#N)c(O)c12 | 2.33 | 4.98 | -22.93 | 0.73 | 5.12 | 44.69 |
| CC1(C)CCSC(/C=C/c2ccccc2)=N1 | 5.78 | 13.91 | -1.41 | 18.54 | 1.26 | -4.58 |
| CCc1noc2cc(-c3ccccc3)n(C)c(=O)c12 | -11.16 | 2.9 | -6.9 | 8.09 | 1.75 | -7.67 |
| Clc1nc(Oc2ccccc2)nc(-c2cn(-c3ccccc3)c3ccccc23)n1 | 2.81 | 4.85 | 6.07 | 3.03 | -0.88 | -13 |
| N#CC1=C2CCCCC2(O)NC1=O (stereo not given) | 6.52 | -3.34 | 7.41 | 2.61 | -0.03 | -5.83 |
| Cc1nn(-c2ccccc2)nc1C(=O)Nc1ccc2[nH]ncc2c1 | 18.91 | 2.54 | 5.87 | 6.45 | -0.76 | -15.47 |
| c1cc(-n2nnc3cnccc32)ccn1 | 13.16 | -18.41 | 12.03 | -0.91 | -1.34 | -8.76 |
| CSc1nc(Cl)c(Br)c(Nc2cnc(O)nc2O)n1 | 5.42 | 6.52 | -1.71 | 4.64 | -2.17 | 0.33 |
| O=C1c2ccccc2C(=O)c2[nH]cnc21 | -4.2 | -6.06 | -19.22 | 13.37 | 6.65 | 21.89 |
| CCOc1ccc(/C=C2\CCc3ccccc3C2=O)cc1 | -3.91 | -2.84 | -2.65 | 4.93 | 5.43 | -7.99 |
| O=c1n(CC2CO2)c(=O)n(CC2CO2)c(=O)n1CC1CO1 (stereo not given) [TEROXIRONE] | 0.12 | -10.62 | 4.44 | 8.68 | 3.23 | -12.57 |
| O=C(Nc1ccc(Cl)cc1)c1cc2c(cc1O)[nH]c1ccccc12 | -1.15 | -12.34 | 2.48 | 13.56 | 8.44 | -5.53 |
| Br.C=CC1CN2CCC1CC2C(O)c1ccnc2ccc(OC)cc12 (stereo not given) | -3.41 | 0.49 | 16.29 | 15.08 | -0.01 | 7.91 |

— ChEMBL document CHEMBL4296182, “CO-ADD screening of NIH NCI Diversity Set V”
